± gives the standard deviation of the averaged measurements.
System: HCC1569
Experiment: cell number relative to DMSO (% of DMSO); higher = more cells (less growth inhibition / toxicity)
Conditions: concentration: 10 µM; 24 h
Summary of the method: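 Using 384-well plates with 800 cells per well in RPMI plus 10% FBS, HCC1569 and TDF cells were exposed to compounds at 10 µM, in triplicate, for 24 h at 37 °C. Imaging of six fields per well at ×10 followed H1.0 and DAPI staining. The reported quantity, H1.0 nuclear intensity or cell number, is a median of replicates given as percent of the plate control, and HCC1569 values were smoothed for positional effects.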
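Also: TDF denotes transformed human dermal fibroblasts of mesenchymal origin.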

SMILES	cell number
CCCCC=CCCCCCCCC(=O)O [9(E)-Tetradecenoic acid]	98.8
Cn1c(=O)c2c(ncn2Cc2ccc(C(C)(C)C)cc2)n(C)c1=O	81.6
C=CCc1ccccc1OCC(O)CNC(C)C.Cl (centres undefined) [Alprenolol hydrochloride]	96.8
COc1ccc(-c2ccc(N)[n+](CCCC(=O)O)n2)cc1.[Br-]	105
CN(C)C(=S)NN=C(c1ccccn1)c1ccccn1 [(Z)-di(2-pyridinyl)methanone N,N-dimethylthiosemicarbazone]	75.1
O=C(NCCN1CCC(n2c(=O)[nH]c3cc(Cl)ccc32)CC1)c1ccc(F)cc1	91.9
O=S(=O)(c1cccc2cnccc12)N1CCCNCC1	107
Brc1c(NC2=NCCN2)ccc2nccnc12	103
CC(C)(C)n1nc(-c2ccc(Cl)cc2)c2c(N)ncnc21	67.2
CCCCCCCCCCCCCCCCCCCCC(=O)O [Heneicosanoic acid]	102
CN1C(CC(=O)c2ccccc2)CCCC1CC(O)c1ccccc1.Cl (centres undefined)	102
Cc1ccc(C(=CCN2CCCC2)c2ccccn2)cc1.Cl [Trans-triprolidine.HCl]	100
COc1cc2c(Nc3ccc(Br)cc3F)ncnc2cc1OCC1CCN(C)CC1 [Vandetanib]	54.4
Cn1c(=O)c(-c2c(Cl)cccc2Cl)cc2cnc(Nc3ccc(N4CCOCC4)cc3)nc21	52.7
CC(=O)OCC(=O)NCCCOc1cccc(CN2CCCCC2)c1.Cl [Roxatidine acetate.HCl]	107
O=C(NCCO)c1cc(C(=O)NCCO)cc(C(=O)NCCO)c1	102
CC(=O)C1(O)CCC2C3CCC4=CC(=O)CCC4(C)C3CCC21C (stereo not drawn) [17alpha-hydroxyprogesterone]	98.8
CC(COc1ccccc1)N(CCCl)Cc1ccccc1.Cl (centres undefined) [Phenoxybenzamine.HCl]	106
CCCCCCCCC=CCCCCCCCCCCCCC(=O)O [14(Z)-Tricosenoic acid]	100
Cl.c1ccc2c(c1)CCCC2C1=NCCN1 (centres undefined) [Tetrahydrozoline hydrochloride]	101

SMILES	cell number
Nc1ccn(C2CCC(CO)O2)c(=O)n1 (centres undefined) [2',3'-dideoxycytidine]	99.7
CCN(CC)CC#CCOC(=O)C(O)(c1ccccc1)C1CCCCC1.Cl (centres undefined) [Oxybutynin Chloride]	101
CCN(CC)CCOc1ccc(C(=C(Cl)c2ccccc2)c2ccccc2)cc1 [Clomiphene]	99.9
NCC(O)c1ccc(O)c(O)c1.O=C(O)C(O)C(O)C(=O)O (stereo not drawn) [L(-)-Norepinephrine bitartrate]	109
Fc1ccc(-c2nc3n(c2-c2ccncc2)CCS3)cc1	95.4
Cc1ccc(OCCSc2ncccn2)c(Br)c1 [2-{[2-(2-bromo-4-methylphenoxy)ethyl]sulfanyl}pyrimidine]	100
COc1ccccc1N1CCN(CCCNc2c(C)c(=O)n(C)c(=O)n2C)CC1 [Urapidil, 5-Methyl-]	105
CCOC(=O)CCNc1cc(N2CCc3ccccc3CC2)nc(-c2ccccn2)n1	78.8
CCCCCCCCC=CCCCCCCCCCCCC(=O)O [13(Z)-Docosenoic acid]	104
O=c1cc(-c2cccc3c2Sc2ccccc2S3)oc(N2CCOCC2)c1 [ATM Kinase Inhibitor]	89.5
O=C1c2c(O)ccc(O)c2C(=O)c2c(NCCNCCO)ccc(NCCNCCO)c21 [Mitoxantrone]	53.2 ± 8.2
CC1(C)OC2CC(=O)OCC23C1CC(=O)C1(C)C3CCC2(C)C(c3ccoc3)OC(=O)C3OC321 (centres undefined) [Limonin]	103
CCCCCCCCCCCCCCCC(O)C(N)CO (racemic) [DL-Dihydrosphingosine]	103
CCCNCC(O)COc1ccccc1C(=O)CCc1ccccc1 (centres undefined) [Propafenone]	103
O=C1NCN(c2ccccc2)C12CCN(CCCC(c1ccc(F)cc1)c1ccc(F)cc1)CC2 [Fluspirilene]	82.7 ± 16
CC(C)Cn1cnc2c(N)nc3ccccc3c21 [Imiquimod]	102
Cl.Cl.O=S(=O)(NCCNCC=Cc1ccc(Br)cc1)c1cccc2cnccc12 [H-89, Dihydrochloride]	96.6
CC1=NN(c2ccccc2)C(=O)C1	101
COc1cc(C(=O)OC2CC(C)=CCCC(C)=CC(O)C2C(C)C)ccc1O (centres undefined) [Tschimganidin]	102

From the supplement of paper PMC7156485
